CYP2C19 activ – human CYP2C19 activators, primary screen, biochemical, luminescence | recombinant CYP2C19, luciferin-H EGE luminescence; active compounds read high; 0 = fully inhibited enzyme, 1 = untreated enzyme | AID 1025, 2008 | Cytochrome P450 2C19 (Homo sapiens), P33261 | activation factor at 5 µM | 96,000 tested, under 10 active;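 active = activation factor of at least 2 at 5 µM in the primary screen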;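 also: 0 = wells with 2.5 mM tranylcypromine and 1 = vehicle-only wells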
Target sequence (P33261 whole entry, looked up): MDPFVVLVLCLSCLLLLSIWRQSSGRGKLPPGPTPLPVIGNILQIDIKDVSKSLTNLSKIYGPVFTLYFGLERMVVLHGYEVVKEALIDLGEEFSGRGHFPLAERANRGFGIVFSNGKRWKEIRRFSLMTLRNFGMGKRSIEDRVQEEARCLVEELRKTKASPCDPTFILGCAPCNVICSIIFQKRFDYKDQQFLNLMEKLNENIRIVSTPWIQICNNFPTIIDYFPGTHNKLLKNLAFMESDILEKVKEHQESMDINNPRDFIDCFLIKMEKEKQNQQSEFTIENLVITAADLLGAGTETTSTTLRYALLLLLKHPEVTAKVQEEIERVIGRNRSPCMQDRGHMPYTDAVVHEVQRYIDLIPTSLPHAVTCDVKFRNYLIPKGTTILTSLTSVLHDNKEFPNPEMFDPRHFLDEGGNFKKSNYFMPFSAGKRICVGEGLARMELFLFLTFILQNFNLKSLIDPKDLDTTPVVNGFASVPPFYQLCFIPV
MRP-1 activ – H69AR viability gain despite doxorubicin, primary screen, MRP-1 activator project, H69AR cells, CellTiter-Glo | viability rescue | viability increase, % at 10 µM | actives 0.61% (n = 140,000) | AID 799, 2007;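 active = viability gain under doxorubicin at or above a set limit, the compound median plus 3 SD, cut at about 4.7% in these data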;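 also: MRP-1 overexpressing cells given doxorubicin 25 µM after compound pretreatment; 18-22 h compound pretreatment then 72 h with doxorubicin before readout; 0% = doxorubicin-only wells and 100% = vehicle-treated cells without doxorubicin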
MRP resist rev – reversal of MRP1-mediated doxorubicin resistance, primary screen, H69AR cells, doxorubicin co-treatment; H69AR cells + 2 uM doxorubicin, CellTiter-Glo, 72 h; differential viability (reversal), % at 10 µM; actives 0.04% (n = 85,000); AID 602, 2007;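 active = viability drop by adding the cancer drug above about 55%, with treated viability meeting a 40% cutoff, limit read from the data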;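 also: viability without doxorubicin minus viability with 2 µM doxorubicin for each compound; larger differential means the compound sensitizes cells more to doxorubicin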
CYP2C19 inhib – blockers of cytochrome P450 2C19 activity – biochemical, luminescence, ADME assay, primary screen; P33261; CYP2C19 Supersomes, luciferin-H EGE luminescence, 30 min; inhibition, % at 5 µM; actives 21% (n = 96,000); AID 778, 2007;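 active = CYP2C19 inhibition above a set limit at 5 µM in the primary screen, cut at about 50% in these data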;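 also: plate controls were negative control wells for no effect and 2.5 mM tranylcypromine positive control for full effect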
CYP2C9 inhib – blockers of cytochrome P450 2C9 activity – biochemical, luminescence, ADME assay, primary screen. P11712. inhibition, % at 5 µM. CYP2C9 Supersomes, luciferin-H conversion. actives 20% (n = 96,000);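 active = blocking of liver enzyme CYP2C9 beyond about 50% at 5 µM, limit read from the data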
CYP2C9 act – human CYP2C9 activators, primary screen, biochemical, luminescence | recombinant CYP2C9, luciferin-H conversion; active compounds read high; factor 1 = untreated enzyme, 0 = blocked | activation factor at 5 µM | actives 1.4% (n = 96,000) | AID 1024, 2008;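 active = activation factor of 2 or more for CYP2C9 at a 5 µM dose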;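 also: 0 = sulfaphenazole-blocked wells and 1 = vehicle-only wells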
Starred values were filed as active, the others as inactive; . = no result given. A selection: hits, their analogues and other compounds. The true share with any hit is near 21%.

SMILES	CYP2C19 activ	MRP-1 activ	MRP resist rev	CYP2C19 inhib	CYP2C9 inhib	CYP2C9 act
CC12CCC(C(=O)NCc3ccc4c(c3)OCO4)(C(=O)C1=O)C2(C)C (centres undefined)	0.4	-0.9	-0.5	56.4*	30.2	0.7
O=C1c2ccccc2C(=O)c2c1ccc1c(=O)n(-c3ccccc3)[nH]c21	.	0.2	.	.	.	.
CCNC(=O)CSc1ncnc2sccc12	0.9	-1.2	7.4	14.3	5.5	0.9
COc1cccc(NC(=O)COC(=O)c2ccc(S(=O)(=O)NCc3ccco3)cc2)c1	0.9	-0.6	.	7.3	86.0*	0.1
O=C(COC(=O)CC(c1ccccc1)c1ccccc1)NCc1ccc(Cl)cc1	.	-2.6	.	.	.	.
Cc1ccc(NC(=O)/C(=C/c2ccncc2)NC(=O)c2ccccc2)cc1	.	-1.0	.	.	.	.
COc1cccc(C2=NOC(C(=O)Nc3cccc(C(C)=O)c3)C2)c1 (centres undefined)	0.6	-4.5	3.8	36.3	20.8	0.8
CCCn1nc(C(=O)Nc2ccc(S(=O)(=O)Nc3nccs3)cc2)c2ccccc2c1=O	0.9	-3.7	.	5.2	59.5*	0.4
CC(C)(C)C(=O)Nc1cc(C(F)(F)F)ccc1N1CCOCC1	.	-1.6	-27.8	.	.	.
Nc1nnc(SCc2ccc(Cl)cc2)s1	.	2.8	24.8	.	.	.
COc1ccccc1CNC(=O)CCS(=O)(=O)c1cccc2nonc12	0.1	-1.6	-9.6	91.0*	59.0*	0.4
O=C(Nc1ccncc1)c1ccc2c(c1)C(=O)N(C1CCCCC1)C2=O	0.2	0.3	11.6	75.9*	92.1*	0.1
COc1ccc(NC(=O)C2CCCN(S(=O)(=O)c3cccnc3)C2)c(OC)c1 (centres undefined)	0.4	-1.5	8.0	59.4*	15.2	0.8
Cc1nn(-c2ccccc2)c(Cl)c1C(=O)Nc1nnc(C2CCCCC2)s1	0.9	-3.2	-24.4	11.4	16.6	0.8
COc1ccccc1N1CCN(C(=O)C2CCN(S(=O)(=O)c3ccc(F)cc3)CC2)CC1	1	-0.4	8.7	0.0	5.0	0.9
Cc1cc(C)c2cc(CN(CCO)C(=O)Nc3ccc(F)cc3)c(=O)[nH]c2c1	0.3	0.0	-14.0	74.2*	38.4	0.6
COc1ccc(Br)cc1CNC(=O)Nc1cccs1	0.2	-0.2	8.1	75.6*	66.6*	0.3
COc1ccccc1NC(=O)CSc1nnc(-c2ccc(NC(C)=O)cc2)n1C	1	-3.9	.	-4.6	24.1	0.8
Cc1ccc2oc(=O)n(CC(=O)OC(C)C)c2c1	.	-0.7	9.0	.	.	.
CC1=NOC(=O)/C1=C/c1ccc(-c2ccc(Cl)cc2)o1	0.2	-1.0	0.5	76.1*	68.1*	0.3
COc1ccc(C(=O)n2c(SC)nc3cc4c(cc32)OCCO4)cc1	0.8	-3.4	.	24.0	53.6*	0.5
Brc1ccc(CSc2ncn[nH]2)cc1	0.6	4.9*	-2.8	42.0	12.9	0.9
Clc1ccc(N/N=C/c2cccnc2)cc1	.	-3.2	.	.	.	.
CC(C)CCNC(=O)Cn1c(=O)oc2cc(S(=O)(=O)N3CCc4ccccc43)ccc21	0.7	-1.9	13.3	34.2	82.9*	0.2
O=C(COC(=O)[C@@H]1CCCN1S(=O)(=O)c1ccc(Cl)cc1)NC12CC3CC(CC(C3)C1)C2	.	-0.1	.	.	.	.
CNC(=O)c1ccccc1NC(=O)c1ccco1	.	-1.9	-17.6	.	.	.
CC1(C)Cc2c(C#N)c(SCCC#N)nc(N3CCOCC3)c2CS1	0.5	-3.1	28.0	51.0*	91.8*	0.1

High-throughput results: PubChem, several laboratories
